Article PMC7862700, “An all-to-all approach to the identification of sequence-specific readers for epigenetic DNA modifications on cytosine”

Experiments:
Assay in all cases: DAPPL (digital affinity profiling via proximity ligation, sequencing); 10 mM Tris-HCl pH 7.5, 50 mM NaCl, 1 mM DTT, 4% glycerol, room temperature, 30 min; GST-TFs on glutathione beads, 16-mer random dsDNA library, 0.1% formaldehyde crosslink after washing; high values mean tight binding
FLI1 = molecular target: T1, FLI1 (Homo sapiens, UniProt Q01543 1-452); settings: protein: recombinant; tags: N-terminal GST; dsDNA, one strand shown
T1 sequence: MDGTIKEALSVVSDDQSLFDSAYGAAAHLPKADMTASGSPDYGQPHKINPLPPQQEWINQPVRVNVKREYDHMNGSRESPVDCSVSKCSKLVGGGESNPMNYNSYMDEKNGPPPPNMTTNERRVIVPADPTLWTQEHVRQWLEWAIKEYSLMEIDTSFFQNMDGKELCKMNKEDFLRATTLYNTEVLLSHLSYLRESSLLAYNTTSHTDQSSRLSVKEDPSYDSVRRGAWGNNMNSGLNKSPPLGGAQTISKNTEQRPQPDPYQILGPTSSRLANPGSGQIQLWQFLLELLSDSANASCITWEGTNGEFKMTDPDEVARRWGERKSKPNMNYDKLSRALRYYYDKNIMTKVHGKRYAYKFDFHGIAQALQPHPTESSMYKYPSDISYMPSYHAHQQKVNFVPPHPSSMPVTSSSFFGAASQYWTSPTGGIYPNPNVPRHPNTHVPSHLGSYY
Summary of the method: (§1)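 Beads coated with glutathione captured GST-fused human transcription factors that had been expressed in yeast, and the factors were then given DNA barcodes and pooled with a tag-only sample. The pools were incubated with 200 nmole of a random double-stranded 16-mer DNA library in Tris/NaCl/DTT/glycerol buffer for 30 min at room temperature, washed, crosslinked with 0.1% formaldehyde and proximity-ligated with BsaI/T4 ligase at 37 °C for 1 h. PCR amplification and Illumina NextSeq500 sequencing came last. Binding signal is each hexamer's read frequency for a factor divided by its frequency for the tag-only sample.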

ELK1 = molecular target: T2, ELK1 (Homo sapiens, UniProt P19419 1-428); settings: protein: recombinant; tags: N-terminal GST; dsDNA, one strand shown
T2 sequence: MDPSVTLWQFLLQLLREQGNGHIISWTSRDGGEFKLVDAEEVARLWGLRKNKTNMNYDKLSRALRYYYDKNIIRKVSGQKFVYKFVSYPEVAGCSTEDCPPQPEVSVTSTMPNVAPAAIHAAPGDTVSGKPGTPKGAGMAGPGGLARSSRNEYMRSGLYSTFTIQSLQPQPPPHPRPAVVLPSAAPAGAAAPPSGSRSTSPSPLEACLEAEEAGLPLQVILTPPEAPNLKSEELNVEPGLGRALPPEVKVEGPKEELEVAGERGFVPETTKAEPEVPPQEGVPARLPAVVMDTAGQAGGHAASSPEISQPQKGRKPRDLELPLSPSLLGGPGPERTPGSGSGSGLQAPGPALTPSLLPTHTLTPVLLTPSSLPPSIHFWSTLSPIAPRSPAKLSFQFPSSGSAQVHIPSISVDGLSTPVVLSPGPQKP
Summary of the method: as §1

GABPA = molecular target: T3, GABPA (Homo sapiens, UniProt Q06546 1-454); settings: protein: recombinant; tags: N-terminal GST; dsDNA, one strand shown
T3 sequence: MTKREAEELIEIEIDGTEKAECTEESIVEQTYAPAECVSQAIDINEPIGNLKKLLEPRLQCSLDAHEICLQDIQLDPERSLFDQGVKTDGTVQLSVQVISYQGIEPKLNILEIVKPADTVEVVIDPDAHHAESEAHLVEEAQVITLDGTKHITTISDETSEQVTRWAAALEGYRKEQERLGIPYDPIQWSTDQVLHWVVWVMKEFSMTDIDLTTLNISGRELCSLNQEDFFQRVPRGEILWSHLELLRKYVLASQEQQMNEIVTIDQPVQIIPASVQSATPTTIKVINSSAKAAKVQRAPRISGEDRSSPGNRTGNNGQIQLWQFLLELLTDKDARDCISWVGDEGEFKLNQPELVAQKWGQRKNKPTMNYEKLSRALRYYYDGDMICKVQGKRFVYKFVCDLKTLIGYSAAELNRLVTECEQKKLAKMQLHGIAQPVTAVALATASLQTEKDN
Summary of the method: as §1

ERG = molecular target: T4, ERG (Homo sapiens, UniProt P11308 1-479); settings: protein: recombinant; tags: N-terminal GST; dsDNA, one strand shown
T4 sequence: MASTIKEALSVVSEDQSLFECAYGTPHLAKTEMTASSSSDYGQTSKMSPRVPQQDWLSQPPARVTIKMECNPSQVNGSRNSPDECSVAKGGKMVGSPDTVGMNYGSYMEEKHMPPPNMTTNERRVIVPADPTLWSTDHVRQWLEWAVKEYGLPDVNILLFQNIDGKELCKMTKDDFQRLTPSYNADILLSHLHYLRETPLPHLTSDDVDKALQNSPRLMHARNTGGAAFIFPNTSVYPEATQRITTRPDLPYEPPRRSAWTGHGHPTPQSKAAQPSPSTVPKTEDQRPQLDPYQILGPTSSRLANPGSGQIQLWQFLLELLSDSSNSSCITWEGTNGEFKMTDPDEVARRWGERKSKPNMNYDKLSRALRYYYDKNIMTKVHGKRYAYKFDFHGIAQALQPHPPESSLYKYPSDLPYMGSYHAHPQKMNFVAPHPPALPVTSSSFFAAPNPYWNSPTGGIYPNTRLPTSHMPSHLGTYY
Summary of the method: as §1

ELF1 = ELF1 (Homo sapiens, UniProt P32519 1-619); settings: protein: recombinant; tags: N-terminal GST; dsDNA, one strand shown
Sequence of ELF1 (P32519 whole entry): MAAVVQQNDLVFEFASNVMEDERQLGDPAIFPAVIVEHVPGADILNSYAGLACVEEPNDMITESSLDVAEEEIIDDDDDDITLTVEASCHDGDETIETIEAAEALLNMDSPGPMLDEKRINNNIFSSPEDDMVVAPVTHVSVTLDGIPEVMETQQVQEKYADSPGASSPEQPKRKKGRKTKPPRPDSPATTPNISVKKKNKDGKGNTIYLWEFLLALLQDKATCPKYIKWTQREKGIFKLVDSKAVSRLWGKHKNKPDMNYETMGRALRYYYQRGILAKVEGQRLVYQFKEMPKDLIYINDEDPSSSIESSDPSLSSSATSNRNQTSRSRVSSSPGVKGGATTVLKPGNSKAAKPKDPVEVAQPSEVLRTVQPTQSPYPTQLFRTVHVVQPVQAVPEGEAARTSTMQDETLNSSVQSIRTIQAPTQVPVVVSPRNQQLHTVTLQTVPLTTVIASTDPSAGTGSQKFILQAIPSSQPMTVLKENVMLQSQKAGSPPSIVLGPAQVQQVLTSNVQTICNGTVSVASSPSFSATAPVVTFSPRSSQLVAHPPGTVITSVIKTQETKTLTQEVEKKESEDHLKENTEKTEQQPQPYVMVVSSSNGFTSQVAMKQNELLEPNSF
Summary of the method: as §1

EHF = molecular target: T5, EHF (Homo sapiens, UniProt Q9NZC4 1-300); settings: protein: recombinant; tags: N-terminal GST; dsDNA, one strand shown
T5 sequence: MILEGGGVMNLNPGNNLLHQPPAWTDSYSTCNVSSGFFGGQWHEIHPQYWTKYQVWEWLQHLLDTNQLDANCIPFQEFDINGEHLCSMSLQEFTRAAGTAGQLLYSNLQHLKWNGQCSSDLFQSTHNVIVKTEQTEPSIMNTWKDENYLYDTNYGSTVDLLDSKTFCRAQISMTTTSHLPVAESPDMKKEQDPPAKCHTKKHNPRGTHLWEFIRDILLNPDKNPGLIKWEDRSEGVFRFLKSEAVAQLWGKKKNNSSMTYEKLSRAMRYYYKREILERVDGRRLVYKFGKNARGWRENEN
Summary of the method: as §1

SPI1 = SPI1 (Homo sapiens, UniProt P17947 1-270); settings: protein: recombinant; tags: N-terminal GST; dsDNA, one strand shown
Summary of the method: as §1

SPIB = SPIB (Homo sapiens, UniProt Q01892 1-262); settings: protein: recombinant; tags: N-terminal GST; dsDNA, one strand shown
Sequence of SPIB (Q01892 whole entry): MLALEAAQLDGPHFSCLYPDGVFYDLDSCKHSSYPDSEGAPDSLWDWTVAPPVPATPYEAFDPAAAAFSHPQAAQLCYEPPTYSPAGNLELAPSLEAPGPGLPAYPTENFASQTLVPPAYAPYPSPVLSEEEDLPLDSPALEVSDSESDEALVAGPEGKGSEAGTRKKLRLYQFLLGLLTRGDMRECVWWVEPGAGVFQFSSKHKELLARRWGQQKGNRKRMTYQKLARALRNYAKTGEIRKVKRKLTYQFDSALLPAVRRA
Summary of the method: as §1

ELK3 = molecular target: T6, ELK3 (Homo sapiens, UniProt P41970 1-407); settings: protein: recombinant; tags: N-terminal GST; dsDNA, one strand shown
T6 sequence: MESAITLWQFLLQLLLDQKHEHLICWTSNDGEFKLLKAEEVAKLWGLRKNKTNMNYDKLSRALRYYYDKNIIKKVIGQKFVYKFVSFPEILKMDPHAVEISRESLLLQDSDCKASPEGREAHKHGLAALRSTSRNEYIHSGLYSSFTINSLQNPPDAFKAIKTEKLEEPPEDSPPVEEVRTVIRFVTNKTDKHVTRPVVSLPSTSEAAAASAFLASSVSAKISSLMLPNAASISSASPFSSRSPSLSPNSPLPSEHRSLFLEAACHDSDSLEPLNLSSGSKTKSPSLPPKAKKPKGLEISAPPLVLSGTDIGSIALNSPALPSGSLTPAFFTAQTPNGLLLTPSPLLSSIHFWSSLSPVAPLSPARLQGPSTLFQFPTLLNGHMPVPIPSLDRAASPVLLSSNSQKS
Summary of the method: as §1

FEV = molecular target: T7, FEV (Homo sapiens, UniProt Q99581 1-238); settings: protein: recombinant; tags: N-terminal GST; dsDNA, one strand shown
T7 sequence: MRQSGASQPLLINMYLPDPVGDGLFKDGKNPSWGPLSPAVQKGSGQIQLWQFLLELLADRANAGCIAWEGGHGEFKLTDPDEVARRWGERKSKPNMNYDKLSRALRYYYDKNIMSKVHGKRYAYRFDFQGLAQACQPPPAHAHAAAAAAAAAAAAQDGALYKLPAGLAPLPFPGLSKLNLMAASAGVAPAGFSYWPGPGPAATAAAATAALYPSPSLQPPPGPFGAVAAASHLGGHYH
Summary of the method: as §1

ETV5 = ETV5 (Homo sapiens, UniProt P41161 1-510); settings: protein: recombinant; tags: N-terminal GST; dsDNA, one strand shown
Sequence of ETV5 (P41161 whole entry): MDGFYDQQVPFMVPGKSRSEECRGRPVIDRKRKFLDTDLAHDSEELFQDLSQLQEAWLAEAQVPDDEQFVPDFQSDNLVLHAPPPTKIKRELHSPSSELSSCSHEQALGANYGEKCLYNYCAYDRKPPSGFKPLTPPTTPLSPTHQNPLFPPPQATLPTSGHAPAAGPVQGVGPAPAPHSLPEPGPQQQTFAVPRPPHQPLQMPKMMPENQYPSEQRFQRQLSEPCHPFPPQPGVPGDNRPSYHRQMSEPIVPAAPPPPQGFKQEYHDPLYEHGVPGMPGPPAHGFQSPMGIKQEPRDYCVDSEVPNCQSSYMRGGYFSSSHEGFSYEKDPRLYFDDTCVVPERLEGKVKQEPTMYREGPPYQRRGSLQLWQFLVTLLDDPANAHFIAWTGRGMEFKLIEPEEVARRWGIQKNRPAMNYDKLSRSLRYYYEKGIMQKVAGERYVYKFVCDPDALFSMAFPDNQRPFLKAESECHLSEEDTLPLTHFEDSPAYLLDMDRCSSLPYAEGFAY
Summary of the method: as §1

HSF1 = HSF1 (Homo sapiens, UniProt Q00613 1-529); settings: protein: recombinant; tags: N-terminal GST; chain copies: 3; dsDNA, one strand shown
Sequence of HSF1 (Q00613 whole entry): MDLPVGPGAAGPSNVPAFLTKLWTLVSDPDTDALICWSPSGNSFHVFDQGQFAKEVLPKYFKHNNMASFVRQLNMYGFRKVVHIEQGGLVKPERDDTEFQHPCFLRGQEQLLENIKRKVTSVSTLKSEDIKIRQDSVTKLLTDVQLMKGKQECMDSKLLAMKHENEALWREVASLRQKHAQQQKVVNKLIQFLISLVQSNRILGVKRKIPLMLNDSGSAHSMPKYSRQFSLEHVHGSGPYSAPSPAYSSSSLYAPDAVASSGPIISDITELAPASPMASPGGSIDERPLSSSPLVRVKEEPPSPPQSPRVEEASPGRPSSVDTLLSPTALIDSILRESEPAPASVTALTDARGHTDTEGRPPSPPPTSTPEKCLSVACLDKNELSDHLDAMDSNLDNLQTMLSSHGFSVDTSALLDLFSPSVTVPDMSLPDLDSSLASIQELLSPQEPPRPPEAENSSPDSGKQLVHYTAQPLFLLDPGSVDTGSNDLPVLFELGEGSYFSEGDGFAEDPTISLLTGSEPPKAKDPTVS
Summary of the method: as §1

SPIC = molecular target: T8, SPIC (Homo sapiens, UniProt Q8N5J4 1-248); settings: protein: recombinant; tags: N-terminal GST; dsDNA, one strand shown
T8 sequence: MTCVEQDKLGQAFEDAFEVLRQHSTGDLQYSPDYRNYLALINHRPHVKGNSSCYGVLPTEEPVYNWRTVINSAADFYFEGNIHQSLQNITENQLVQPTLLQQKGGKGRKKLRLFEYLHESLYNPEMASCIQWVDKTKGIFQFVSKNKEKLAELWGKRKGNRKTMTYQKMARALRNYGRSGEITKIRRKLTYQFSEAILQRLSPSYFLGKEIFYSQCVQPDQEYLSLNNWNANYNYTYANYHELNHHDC
Summary of the method: as §1

ELF4 = ELF4 (Homo sapiens, UniProt Q99607 1-663); settings: protein: recombinant; tags: N-terminal GST; dsDNA, one strand shown
Sequence of ELF4 (Q99607 whole entry): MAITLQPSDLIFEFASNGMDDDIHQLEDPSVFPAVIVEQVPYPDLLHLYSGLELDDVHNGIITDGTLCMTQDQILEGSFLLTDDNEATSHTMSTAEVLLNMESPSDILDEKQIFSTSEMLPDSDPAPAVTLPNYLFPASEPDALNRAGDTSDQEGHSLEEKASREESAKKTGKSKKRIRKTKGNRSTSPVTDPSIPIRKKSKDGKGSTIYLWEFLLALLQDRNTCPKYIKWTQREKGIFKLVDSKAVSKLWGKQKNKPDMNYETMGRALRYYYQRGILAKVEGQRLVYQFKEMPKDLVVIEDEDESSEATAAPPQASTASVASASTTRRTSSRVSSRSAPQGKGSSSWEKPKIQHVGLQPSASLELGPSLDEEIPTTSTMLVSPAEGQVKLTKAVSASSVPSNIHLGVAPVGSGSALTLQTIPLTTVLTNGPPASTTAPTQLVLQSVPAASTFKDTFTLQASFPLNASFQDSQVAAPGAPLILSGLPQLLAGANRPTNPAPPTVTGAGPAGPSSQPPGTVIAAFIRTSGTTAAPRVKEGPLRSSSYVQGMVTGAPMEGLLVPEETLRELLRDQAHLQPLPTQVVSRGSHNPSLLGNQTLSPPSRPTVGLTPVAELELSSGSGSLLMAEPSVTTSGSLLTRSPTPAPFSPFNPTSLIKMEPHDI
Summary of the method: as §1

ELK4 = molecular target: T9, ELK4 (Homo sapiens, UniProt P28324-2 1-405); settings: protein: recombinant; tags: N-terminal GST; dsDNA, one strand shown
T9 sequence: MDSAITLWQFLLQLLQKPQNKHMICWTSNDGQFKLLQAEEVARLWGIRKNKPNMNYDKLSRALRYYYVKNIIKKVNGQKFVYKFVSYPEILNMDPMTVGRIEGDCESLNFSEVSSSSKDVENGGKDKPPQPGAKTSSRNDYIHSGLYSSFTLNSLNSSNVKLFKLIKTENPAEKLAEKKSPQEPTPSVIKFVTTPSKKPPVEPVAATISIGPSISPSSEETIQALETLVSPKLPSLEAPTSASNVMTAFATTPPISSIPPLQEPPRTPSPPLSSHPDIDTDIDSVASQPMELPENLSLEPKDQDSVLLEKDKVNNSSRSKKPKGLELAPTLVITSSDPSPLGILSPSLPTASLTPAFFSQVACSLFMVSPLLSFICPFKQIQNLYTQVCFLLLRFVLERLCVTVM
Summary of the method: as §1

ETV2 = molecular target: T10, ETV2 (Homo sapiens, UniProt O00321 1-342); settings: protein: recombinant; tags: N-terminal GST; dsDNA, one strand shown
T10 sequence: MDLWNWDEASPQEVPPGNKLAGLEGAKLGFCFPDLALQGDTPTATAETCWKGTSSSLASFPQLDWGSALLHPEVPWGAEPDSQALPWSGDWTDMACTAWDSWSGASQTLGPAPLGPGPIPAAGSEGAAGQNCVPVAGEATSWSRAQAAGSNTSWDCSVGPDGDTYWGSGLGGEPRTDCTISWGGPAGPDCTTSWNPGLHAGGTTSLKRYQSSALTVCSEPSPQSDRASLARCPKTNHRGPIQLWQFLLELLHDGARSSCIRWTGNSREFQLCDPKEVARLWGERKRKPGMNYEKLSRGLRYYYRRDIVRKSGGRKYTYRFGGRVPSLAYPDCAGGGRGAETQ
Summary of the method: as §1

ELF3 = molecular target: T11, ELF3 (Homo sapiens, UniProt P78545 1-371); settings: protein: recombinant; tags: N-terminal GST; dsDNA, one strand shown
T11 sequence: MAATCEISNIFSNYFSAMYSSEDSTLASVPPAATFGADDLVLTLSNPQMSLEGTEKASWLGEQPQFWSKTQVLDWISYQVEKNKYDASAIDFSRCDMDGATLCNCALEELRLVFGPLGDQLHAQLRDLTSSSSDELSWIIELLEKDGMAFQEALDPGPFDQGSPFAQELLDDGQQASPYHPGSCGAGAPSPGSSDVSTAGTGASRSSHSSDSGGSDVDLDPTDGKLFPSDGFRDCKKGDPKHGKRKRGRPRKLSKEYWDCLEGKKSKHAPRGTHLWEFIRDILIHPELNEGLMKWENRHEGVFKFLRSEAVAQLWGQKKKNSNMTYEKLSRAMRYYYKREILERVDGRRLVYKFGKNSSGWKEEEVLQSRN
Summary of the method: as §1

CRX = CRX (Homo sapiens, UniProt O43186 1-299); settings: protein: recombinant; tags: N-terminal GST; dsDNA, one strand shown
Sequence of CRX (O43186 whole entry): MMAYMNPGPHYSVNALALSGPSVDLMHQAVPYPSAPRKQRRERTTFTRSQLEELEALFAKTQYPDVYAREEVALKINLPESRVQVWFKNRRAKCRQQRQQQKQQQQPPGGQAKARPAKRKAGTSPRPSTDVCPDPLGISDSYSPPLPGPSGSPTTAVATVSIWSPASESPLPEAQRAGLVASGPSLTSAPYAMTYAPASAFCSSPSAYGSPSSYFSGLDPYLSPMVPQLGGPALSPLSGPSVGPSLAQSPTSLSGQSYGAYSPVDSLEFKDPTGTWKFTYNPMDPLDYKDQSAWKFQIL
Summary of the method: as §1

ETV1 = ETV1 (Homo sapiens, UniProt P50549 1-477); settings: protein: recombinant; tags: N-terminal GST; dsDNA, one strand shown
Sequence of ETV1 (P50549 whole entry): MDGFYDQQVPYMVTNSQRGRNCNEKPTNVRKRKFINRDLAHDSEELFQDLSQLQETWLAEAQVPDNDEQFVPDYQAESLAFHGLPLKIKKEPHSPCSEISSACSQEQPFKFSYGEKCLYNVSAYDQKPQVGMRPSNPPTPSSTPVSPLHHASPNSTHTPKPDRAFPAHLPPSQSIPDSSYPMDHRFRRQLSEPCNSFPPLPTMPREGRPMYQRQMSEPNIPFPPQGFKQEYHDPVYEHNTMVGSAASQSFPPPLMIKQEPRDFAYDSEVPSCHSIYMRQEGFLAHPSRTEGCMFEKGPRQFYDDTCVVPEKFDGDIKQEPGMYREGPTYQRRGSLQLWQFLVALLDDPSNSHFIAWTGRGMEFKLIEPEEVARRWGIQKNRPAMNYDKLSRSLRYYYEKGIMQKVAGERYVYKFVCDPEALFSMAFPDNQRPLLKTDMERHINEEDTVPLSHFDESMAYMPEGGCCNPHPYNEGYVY
Summary of the method: as §1

**Q.** Which results are given for CCATTT?
**A.** binding signal (FLI1): 1.25 fold enrichment (6-mer frequency, TF over GST control); binding signal (ELK1): 1.29 fold enrichment (6-mer frequency, TF over GST control); binding signal (GABPA): 1.42 fold enrichment (6-mer frequency, TF over GST control); binding signal (ERG): 1.4 fold enrichment (6-mer frequency, TF over GST control); binding signal (ELF1): 1.27 fold enrichment (6-mer frequency, TF over GST control); binding signal (EHF): 1.31 fold enrichment (6-mer frequency, TF over GST control); binding signal (SPI1): 1.45 fold enrichment (6-mer frequency, TF over GST control); binding signal (SPIB): 1.37 fold enrichment (6-mer frequency, TF over GST control); binding signal (ELK3): 1.33 fold enrichment (6-mer frequency, TF over GST control); binding signal (FEV): 1.5 fold enrichment (6-mer frequency, TF over GST control); binding signal (ETV5): 1.47 fold enrichment (6-mer frequency, TF over GST control); binding signal (HSF1): 1.01 fold enrichment (6-mer frequency, TF over GST control); binding signal (SPIC): 1.42 fold enrichment (6-mer frequency, TF over GST control); binding signal (ELF4): 1.32 fold enrichment (6-mer frequency, TF over GST control); binding signal (ELK4): 1.41 fold enrichment (6-mer frequency, TF over GST control); binding signal (ETV2): 1.38 fold enrichment (6-mer frequency, TF over GST control); binding signal (ELF3): 1.28 fold enrichment (6-mer frequency, TF over GST control); binding signal (CRX): 1.01 fold enrichment (6-mer frequency, TF over GST control); binding signal (ETV1): 1.36 fold enrichment (6-mer frequency, TF over GST control)
